DAX1 inh-1 = DAX1 (NR0B1) inhibitors on StAR promoter, primary screen, cell-based, luminescence, SF-1 (NR5A1), full-length DAX-1 | inhibition, % at 6.8 µM | HEK293T StAR-luciferase reporter, SF-1/DAX-1 repression relief | AID 652010, 2013 | 370,000 tested, 1.1% active;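 active = inhibition above the mean over all tested compounds plus 3 SD, cut at about 3.6% in these data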;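 note: 0% = DAX-1 cells with DMSO and 100% = cells lacking DAX-1 with DMSO; higher inhibition means more luminescence from relief of DAX-1 repression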
DAX1 inh-2 = DAX1 (NR0B1) inhibitors, primary screen, cell-based, HEK293, Gal4-DAX1, luciferase luminescence; Nuclear receptor subfamily 0 group B member 1 (Homo sapiens), P51843; HEK293 Gal4-DAX1 luciferase reporter; inhibition, % at 6.75 µM; 340,000 tested, 0.99% active; AID 504766, 2011;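 active = inhibition above the mean over all tested compounds plus 3 SD, cut at about 4.2% in these data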;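 note: 0% = DAX1-transfected cells with DMSO and 100% = empty-vector control cells with DMSO; inhibition shows as a rise in luminescence from relieved DAX1 repression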
Target sequence (P51843 207-470 limits assumed): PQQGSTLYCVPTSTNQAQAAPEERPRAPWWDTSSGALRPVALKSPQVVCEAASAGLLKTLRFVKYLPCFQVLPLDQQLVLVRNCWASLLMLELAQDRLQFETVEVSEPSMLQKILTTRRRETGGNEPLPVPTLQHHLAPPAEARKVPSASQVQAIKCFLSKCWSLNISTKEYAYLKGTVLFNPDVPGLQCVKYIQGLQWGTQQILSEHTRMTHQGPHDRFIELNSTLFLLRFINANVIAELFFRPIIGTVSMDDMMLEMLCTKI
ssDAF12 agonist = S. stercoralis DAF-12 nuclear receptor activators, primary screen, cell-based, luminescence, HEK293, GRIP1 co-expression, lit1-tk-luc | activation, % at 6.8 µM | 370,000 tested, 1% active | Nuclear hormone receptor DAF-12 (Strongyloides stercoralis) | HEK293 ssDAF-12/GRIP1 lit1-tk-luc reporter; % of 3 µM dafachronic acid response | AID 652126, 2013;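 active = activation above the mean over all tested compounds plus 3 SD, cut at about 0.9% in these data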;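 note: 0% = DMSO-only wells and 100% = 3 µM delta7-dafachronic acid wells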
hcDAF-12 act = H. contortus DAF-12 nuclear receptor activators, primary screen, cell-based, luminescence, HEK293, lit1-tk-luc reporter. HEK293 hcDAF-12 lit1-tk-luc reporter; 0% DMSO, 100% Δ7-dafachronic acid. activation, % at 6.8 µM. 370,000 tested, 1.4% active;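 active = activation above the mean of all tested compounds plus 3 SD, cut at about 5.5% in these data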;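 note: 100% = response to 3 µM Δ7-dafachronic acid high control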
hgDAF12 agonist = H. glycines DAF-12 receptor agonists, primary screen, cell-based, luminescence, HEK293, GAL4 fusion, UAS-luciferase; activation, % at 6.8 µM; HEK293 GAL4-hgDAF12 UAS-luciferase reporter, agonist luminescence; normalized to butyrate control; 370,000 tested, 1.8% active; AID 687014, 2013;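 active = activation above a cutoff set at the mean of all screened compounds plus 3 SD, cut at about 10% in these data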;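 note: 0% = DMSO wells and 100% = sodium butyrate wells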
* = called active by the depositor; nt = no result shown. An excerpt weighted towards active compounds, which were near 4.1% of everything screened.

SMILES | DAX1 inh-1 | DAX1 inh-2 | ssDAF12 agonist | hcDAF-12 act | hgDAF12 agonist
CN1C(=O)C(CC(=O)Nc2ccc(F)cc2)N(Cc2cccs2)C1=S (centres undefined) | 1 | 1 | 9.6* | 3 | 3
COC(=O)c1ccc(C=NNC(=O)c2cc(-c3ccc(C)c(C)c3)n[nH]2)cc1 | 1 | nt | -2 | 0 | -2
Cc1cc(O)ccc1Nc1nc(-c2cccnc2)cs1 | 2 | 1 | 0 | 2 | 12*
COc1ccc(-c2cc(C(=O)Nc3cccc(Cl)c3)no2)cc1 | 0 | 4.2* | -1 | 2 | 8
CC(C)C[C@@H]1COc2cccc(N3CCC[C@H]3CO)c2S(=O)(=O)N1 | 3.6* | nt | -1 | 2 | 0
c1ccc(-c2csc(Nc3cccnc3)n2)nc1 | 1 | 0 | -1 | 0 | 7
CC(C)(C)C(=O)NC1CCCCN(Cc2ccc(Cl)cc2)C1=O (centres undefined) | -3 | nt | -2 | -4 | -6
Cc1ccc(C(=O)N(C)[C@H]2C[C@H]3c4[nH]c5c(-c6ccccc6)cccc5c4CCN3C(=O)[C@H]2[C@H](C)O)cc1 | 0 | nt | -1 | 1 | 3
COc1ccc(N2CCN(CCNS(=O)(=O)c3cccs3)CC2)cc1 | -1 | nt | -2 | -1 | -2
CC(C)[C@H](NC(=O)C1CC1)C(=O)N1CCC[C@H]1C(=O)NCCc1ccccc1Cl | 1 | nt | -1 | -1 | 1
Nc1[nH]nc2nc3ccccc3cc12 | 1 | 1 | -1 | 3 | 3
COc1ccc(N2CCN(Cc3nc4ccccc4n3C)CC2)cc1 | -1 | 2 | 1.8* | 4 | -2
COc1ccc(CNC(=O)c2ccc(CS(=O)(=O)c3ccc(Br)cc3)o2)cc1 | -1 | 6.2* | -1 | -2 | 3
CCOc1ccc(CCNC(=O)c2cc3sccc3n2CC)cc1OC | -4 | nt | -2 | -5 | -4
CC(C)c1nnc(NC(=O)c2cc3cc(Br)ccc3oc2=O)s1 | 0 | -1 | -1 | -1 | 3
CCn1nc(C(=O)OCC(=O)Nc2nc(-c3ccc(OC)cc3)cs2)c2ccccc2c1=O | 1 | 3 | 0 | 2 | 11*
CC1CCC/C(=N/Nc2nc3ccccc3s2)C1 (centres undefined) | 3 | 5.3* | 0 | 6.4* | 0
CCc1noc(C)c1C(=O)NNC(=O)c1nn(CC)c(=O)c2ccccc12 | -1 | 5.2* | -1 | 0 | 1
CCCCn1nnc(N(C(=O)c2cccs2)C(=O)c2cccs2)n1 | 0 | 5.7* | 0 | 0 | 6
CC(=O)NCCNC(=O)c1ccc(CSc2ccc(Cl)cc2)cc1 | 2 | 4 | 0.9* | 2 | 8
O=C(Cc1cccc2ccccc12)Nc1ccc(Br)cc1C(=O)O | 0 | 5.6* | -1 | -1 | 1
CCCC(=O)N1CCC[C@]2(CC[C@@H](CCC(C)=O)O2)C1 | 2 | nt | -1 | 0 | -1
Cc1[nH][nH]c(=O)c1N=Nc1ccc(S(N)(=O)=O)cc1 | -1 | nt | -2 | -1 | -6
O=[N+]([O-])c1cccc(-c2noc(-c3ccco3)n2)c1 | 1 | 2 | -1 | 3 | 12*
COc1cc(C2Nc3ccccc3C(=O)N2c2ccc3c(c2)OCCO3)ccc1OCC(C)C (centres undefined) | 2 | -3 | 0 | 5 | 12*
SMILES | DAX1 inh-1 | DAX1 inh-2 | ssDAF12 agonist | hcDAF-12 act | hgDAF12 agonist
Cc1ccccc1Nc1nc(N)nc(COC(=O)c2ccco2)n1 | 2 | 3 | 0 | 3 | 12*
Cc1ccc(-c2ccc(CCC(=O)O)o2)cc1 | 0 | 0 | 2.6* | -1 | 0
CC1=C(C(=O)Nc2ccc(CC(=O)NCc3ccccc3C)cc2)SCCO1 | 0 | 0 | 0 | 0 | 2
Cc1ccc2cc3cc(C(=O)N4CCCCC4C)oc3nc2c1 (centres undefined) | 4.2* | 0 | 1.0* | 5.9* | 12*
Nc1[nH]c(C(=O)c2ccc(Cl)cc2)c(-c2ccc(Br)cc2)c1C(=O)NCCc1c[nH]c2ccccc12 | 0 | nt | 1.0* | 2 | 0
Nc1ncnc2c1ncn2[C@@H]1O[C@H](C(=O)N[C@@H](CCc2ccccc2)C(=O)O)[C@@H](O)[C@H]1O | 1 | nt | -2 | -1 | -3
C=CCC12C=C(OC)C(=O)C(C1=O)C1c3ccccc3CC12 (centres undefined) | 0 | nt | -1 | 1 | 1
Cc1ccc(-c2ccc(NC(=O)C3C4C=CC(C4)C3C(=O)O)cc2)o1 (centres undefined) | 1 | 0 | -1 | 1 | 13*
Nc1ccccc1-c1nc2ccccc2[nH]c1=O | 1 | 1 | -1 | 2 | 6
COC(=O)CN1CCN(C(=O)c2csc3ccccc23)CC1 | 1 | nt | -1 | -2 | 1
Cc1c(C(=O)N2CCN(C)CC2)oc2ccc(Br)cc12 | 1 | 5.0* | -1 | 1 | 4
COc1ccc2c(c1)NC(=O)[C@@]2(CCN1C(=O)c2ccccc2C1=O)c1[nH]c2ccccc2c1CCN1C(=O)c2ccccc2C1=O | nt | nt | -2 | -4 | -4
Nc1[nH]c(C(=O)c2ccccc2)c(-c2ccc(Cl)cc2)c1C(=O)c1c[nH]c2ccccc12 | 1 | nt | 0 | 2 | 6
O=C(COc1ccc(Cl)cc1)Nc1ccc(Cl)cn1 | 2 | 1 | -1 | 0 | 5
O=C1c2ccccc2NC(c2ccccc2Cl)N1N=C1CCCCCC1 (centres undefined) | 2 | 1 | 0 | 3 | 10*
O=C(c1ccc(N2CCOCC2)cc1)c1cccs1 | 3.8* | 3 | 0 | 6 | 12*
O=C(N/N=C/c1ccc(OC2CSC2)cc1)c1ccccc1 | 4.2* | 2 | 0 | 2 | 5
CCC[C@H]1[C@@H](NC(=O)c2cccc(C(F)(F)F)c2)CC[C@@]23CCCN2C(=O)CCC[C@@H]13 | nt | nt | -1 | -2 | -1
COc1ccc(C)cc1S(=O)(=O)N(C)CC(=O)N1CCCCC1 | 0 | -1 | -1 | 2 | 0
COc1ccccc1NC(=O)N1CCCC(C(=O)Nc2cccc(C)c2C)C1 (centres undefined) | 0 | 7.5* | -1 | 0 | 0
O[C@H]1C[C@H](c2ccccc2)N(CC2CCCCC2)C[C@@H]1n1cc(C2CC2)nn1 | 3.7* | 0 | 0 | 1 | 5
C[C@H](O)[C@@H]1C(=O)N2CCc3c([nH]c4c(-c5ccccc5)cccc34)[C@@H]2C[C@@H]1N(C)C(=S)Nc1ccc(C#N)cc1 | 0 | nt | -1 | 0 | 0
Cc1ccc(NC(=O)Nc2ccc3c(c2)OCO3)c(Br)c1 | 2 | 0 | -1 | 0 | 2
